Among the test systems are NCI-H23 lung; NCI-H226 lung; NCI-H322M lung; HOP-62 NSCLC; NCI-H460 lung; HOP-92 NSCLC; NCI-H522 lung; A549/ATCC NSCLC; 786-0 renal; COLO 205 colon; DU-145 prostate; K-562 leukemia; MALME-3M melanoma; MDA-MB-231 breast; RXF 393 renal; SF-268 CNS; SF-295 CNS; SF-539 CNS; UACC-257 melanoma; M14 melanoma.
Holding throughout (assay): NCI-60 one-dose screen, 48 h (100 = growth as untreated, 0 = no growth, -100 = all killed)
Common to all, as to conditions: 10 µM unless noted

This is part of a sample that, as a whole, favours compounds with a hit. Of some 83,000 tested, about 20% had one in any assay.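 Treatment: one concentration, 48 hours, 96-well format. Scoring: percent growth, with anything below 10 considered active.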 Unmarked numbers belong to inactive results. Calls of active or inactive are those of the source.

Take `CCC(=C(c1ccc(OCCN(CC)CC)cc1)c1ccc(OCCN(CC)CC)cc1)c1ccc(Cl)cc1`: the growth is 68.7% with NCI-H23 lung; 109% in the experiment on NCI-H226 lung; -8.03% (active) with NCI-H322M lung; -27% (active) in the experiment on HOP-62 NSCLC; -81.4% (active) with NCI-H460 lung; 33.5% in the experiment with HOP-92 NSCLC. The growth in the experiment with NCI-H522 lung is -39.4% (active); in the experiment on A549/ATCC NSCLC it was -75% (active); in the experiment on 786-0 renal, -95.4% (active); with COLO 205 colon, -69% (active); in the experiment on DU-145 prostate, -19.7% (active); with K-562 leukemia it was 0.499% (active). In addition, the growth was -81.4% (active) with MALME-3M melanoma; -81.7% (active) with MDA-MB-231 breast; -54.3% (active) in the experiment with RXF 393 renal; -4.01% (active) in the experiment with SF-268 CNS; -68.5% (active) in the experiment on SF-295 CNS; -90.3% (active) in the experiment on SF-539 CNS. In addition, the values for the growth with UACC-257 melanoma and in the experiment on M14 melanoma were -65% (active) and -79% (active), respectively.
Take `CC(C)(C)n1cc(-c2ccnc(NCCNS(=O)(=O)c3cccc4ccccc34)c2)c(-c2cccc(O)c2)n1`: the growth in the experiment on NCI-H23 lung is 69.7%; with NCI-H226 lung, 75.3%; with NCI-H322M lung it was 89.6%; with HOP-62 NSCLC, 88.2%; with NCI-H460 lung, 55.9%; in the experiment with HOP-92 NSCLC, 64.5%. In addition, the growth was 61.9% with NCI-H522 lung; 62.7% in the experiment with A549/ATCC NSCLC; 64.3% in the experiment with 786-0 renal; -33.1% (active) with COLO 205 colon; 83.3% in the experiment with DU-145 prostate; 15.4% in the experiment with K-562 leukemia. Also, the growth in the experiment with MALME-3M melanoma was 75.7%; in the experiment on MDA-MB-231 breast it was 81.9%; in the experiment on RXF 393 renal, 73.3%; in the experiment with SF-268 CNS, 81.4%; in the experiment on SF-295 CNS, 92.5%; in the experiment on SF-539 CNS it was 77.1%. For the same molecule, the growth in the experiment with UACC-257 melanoma is 81.1%; in the experiment with M14 melanoma, 66.5%.
As for `CO[C@H]1CC(c2ccc[nH]2)=N[C@]12O[C@@H](C)C[C@@H]1CCCCCCCc3ccc([nH]3)[C@H]12`, the growth is 28.1% with NCI-H23 lung; 29.3% in the experiment with NCI-H226 lung; 37.8% in the experiment with NCI-H322M lung; 17% in the experiment on NCI-H460 lung; 10.3% in the experiment with HOP-92 NSCLC; 20.8% in the experiment on NCI-H522 lung. The growth in the experiment on A549/ATCC NSCLC was 11.2%; in the experiment on 786-0 renal, 11.7%; in the experiment on COLO 205 colon, 7.52% (active); in the experiment on DU-145 prostate, 30.3%; in the experiment on K-562 leukemia, 21.3%; in the experiment on MALME-3M melanoma it was -14.5% (active). The growth is 14.1% in the experiment with MDA-MB-231 breast; 52.7% in the experiment on RXF 393 renal; 48.6% in the experiment on SF-268 CNS; 17.4% in the experiment on SF-295 CNS; 20% with SF-539 CNS; 13.2% in the experiment on UACC-257 melanoma. The growth in the experiment on M14 melanoma was 13.2%.
In the case of `O=c1c2cccc3c(N4CCOCC4)ccc(c32)c2nc3ccccc3n12`, the growth with NCI-H23 lung was 76.9%; in the experiment with NCI-H226 lung, 91%; in the experiment with NCI-H322M lung it was 89.1%; in the experiment on NCI-H460 lung, 88.4%; in the experiment with HOP-92 NSCLC it was 59.2%; in the experiment with NCI-H522 lung, 80.5%. Moreover, the growth is 92.7% in the experiment on A549/ATCC NSCLC; 97.5% in the experiment with 786-0 renal; 87.6% in the experiment on COLO 205 colon; 109% in the experiment with DU-145 prostate; 80% in the experiment with K-562 leukemia; 97.7% in the experiment on MALME-3M melanoma. The growth in the experiment on MDA-MB-231 breast is 82%; in the experiment with RXF 393 renal, 131%; with SF-268 CNS, 109%; in the experiment with SF-295 CNS, 86.3%; in the experiment on SF-539 CNS it was 90.5%; in the experiment with UACC-257 melanoma, 96.2%. In addition, in the experiment with M14 melanoma, the growth is 104%.
Consider `CCOC(=O)c1c(NC(=S)Nc2ccc([N+](=O)[O-])cc2)sc2c1CCCCC2`, for which the growth in the experiment on NCI-H23 lung is 69.4%; with NCI-H226 lung, 70.8%; with NCI-H322M lung, 83.5%; in the experiment on NCI-H460 lung, 69.7%; in the experiment on HOP-92 NSCLC, 0.0405% (active); with NCI-H522 lung, 58.7%. Further, the growth is 84.4% with A549/ATCC NSCLC; 92.9% with 786-0 renal; 105% in the experiment with COLO 205 colon; 89.8% in the experiment on DU-145 prostate; 81.1% in the experiment on K-562 leukemia; 72.7% in the experiment with MALME-3M melanoma. For the same molecule, the growth with MDA-MB-231 breast was 79.7%; with RXF 393 renal, 85.6%; in the experiment on SF-268 CNS, 89%; in the experiment on SF-295 CNS, 87.2%; with SF-539 CNS it was 92%; in the experiment on UACC-257 melanoma it was 70.4%. Besides, the growth in the experiment with M14 melanoma is 93.7%.
For the molecule `C(=N\Nc1nnc2n1N=C(c1ccccc1)CS2)/c1ccc(OCc2ccccc2)cc1`, the growth is 103% with NCI-H23 lung; 88.9% in the experiment with NCI-H226 lung; 107% with NCI-H322M lung; 106% with NCI-H460 lung; 110% with HOP-92 NSCLC; 88.1% in the experiment with NCI-H522 lung. For the same molecule, the growth was 91.1% in the experiment with A549/ATCC NSCLC; 110% in the experiment on 786-0 renal; 112% in the experiment with COLO 205 colon; 104% in the experiment with DU-145 prostate; 57.6% in the experiment on K-562 leukemia; 125% in the experiment with MALME-3M melanoma. In addition, the growth in the experiment with MDA-MB-231 breast is 108%; with RXF 393 renal, 80.1%; in the experiment with SF-268 CNS, 115%; in the experiment on SF-295 CNS, 101%; with SF-539 CNS, 102%; in the experiment with UACC-257 melanoma, 103%. Besides, the growth in the experiment with M14 melanoma is 113%.
Regarding `COc1cc2nc3cc([N+](=O)[O-])ccc3c(NCCCNCCO)c2cc1OC`, the growth with NCI-H23 lung is -29.1% (active); in the experiment on NCI-H226 lung, -39.5% (active); in the experiment with NCI-H322M lung it was -27.7% (active); in the experiment on NCI-H460 lung, -39% (active); in the experiment with HOP-92 NSCLC, -46.4% (active); in the experiment on NCI-H522 lung, -52% (active). Further, the growth in the experiment on A549/ATCC NSCLC was -26.6% (active); with 786-0 renal it was -39.2% (active); in the experiment with COLO 205 colon, -76.2% (active); in the experiment with DU-145 prostate it was -31.2% (active); in the experiment with K-562 leukemia, -19% (active); in the experiment with MALME-3M melanoma, -82.6% (active). The growth with MDA-MB-231 breast was -54.5% (active); in the experiment on RXF 393 renal, -58.8% (active); with SF-268 CNS, -46.8% (active); in the experiment on SF-295 CNS, -20.7% (active); in the experiment on SF-539 CNS, -36.2% (active); in the experiment with UACC-257 melanoma it was -53.4% (active). For the same molecule, the growth in the experiment on M14 melanoma is -66.5% (active).
Turning to `Cn1cc(-c2csc(-c3cn(CCO)c4ccc(F)cc34)n2)c2cccnc21`, the growth with NCI-H23 lung is 74.1%; with NCI-H226 lung it was 76%; with NCI-H322M lung it was 79.1%; with NCI-H460 lung it was 27%; in the experiment with HOP-92 NSCLC, 64.8%; in the experiment on NCI-H522 lung, 10%. The growth in the experiment on A549/ATCC NSCLC was 49.8%; in the experiment with 786-0 renal, 73.3%; in the experiment on COLO 205 colon it was 46%; in the experiment with DU-145 prostate, 95.4%; in the experiment on K-562 leukemia it was 18.1%; in the experiment on MALME-3M melanoma, 72.8%. Moreover, the growth in the experiment with MDA-MB-231 breast is 57.9%; in the experiment with RXF 393 renal it was 69.7%; in the experiment on SF-268 CNS it was 77.6%; in the experiment with SF-295 CNS it was 52.3%; in the experiment with SF-539 CNS it was 69.9%; with UACC-257 melanoma, 77.4%. Further, the growth in the experiment with M14 melanoma is 35.7%.

(Values after PubChem BioAssay (NCI).)
